Hits are enriched below; roughly 3.2% of the tested compounds scored in any of these assays.
Sm TGR block: qHTS Assay for the Inhibitors of Schistosoma Mansoni Peroxiredoxins. purified TGR, DTNB reduction, TNB absorbance 405 nm. Schistosoma mansoni thioredoxin glutathione reductase (TGR), Q962Y6. Potency, µM (highest dose often 114 µM), actives largely listed as inhibitors. 360,000 compounds, 3% hits; further: nearly all actives have a fitted effect of over 60% in size
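Kinetic colorimetric format: TGR-catalysed, NADPH-driven DTNB reduction monitored via TNB absorbance. Enzyme dispensed at 20 nM; compound exposure 15 min at room temperature before reaction start.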
RE007 growth inh: qHTS Assay for Inhibitors of the HIV-1 protein Vpr; S. pombe RE007 Vpr strain, BacTiter-Glo ATP luminescence, 24 h; Potency, µM (doses to about 92.2 µM), most hits filed as inhibitors; AID 651644, 2012; 360,000 compounds, 0.21% hits; active means well fitted falling curve with a large enough effect; inconclusive means small, poorly fitted or top-dose-only effect; inactive means no such curve, though single readings can be large or run the other way; further: nearly all actives have a fitted effect of over 50% in size
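Fission yeast strain RE007, carrying one chromosomally integrated HIV-1 vpr copy, was seeded at OD 0.01 in PMG+AL medium with 23 nL pinned compound. After 24 h at 30 °C and 99% humidity, viability was read by BacTiter-Glo luminescence.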
AmpC detergent: qHTS Inhibitors of AmpC Beta-Lactamase (assay with detergent) | P00811 | AmpC hydrolysis of nitrocefin, absorbance 480 nm, 0.01% Triton | Potency, µM (highest dose often 114 µM), usual class: inhibitors | 370,000 compounds, 0.041% hits | AID 485294, 2010; further: nearly all actives have a fitted effect of over 25% in size
Target sequence (P00811 whole entry, looked up): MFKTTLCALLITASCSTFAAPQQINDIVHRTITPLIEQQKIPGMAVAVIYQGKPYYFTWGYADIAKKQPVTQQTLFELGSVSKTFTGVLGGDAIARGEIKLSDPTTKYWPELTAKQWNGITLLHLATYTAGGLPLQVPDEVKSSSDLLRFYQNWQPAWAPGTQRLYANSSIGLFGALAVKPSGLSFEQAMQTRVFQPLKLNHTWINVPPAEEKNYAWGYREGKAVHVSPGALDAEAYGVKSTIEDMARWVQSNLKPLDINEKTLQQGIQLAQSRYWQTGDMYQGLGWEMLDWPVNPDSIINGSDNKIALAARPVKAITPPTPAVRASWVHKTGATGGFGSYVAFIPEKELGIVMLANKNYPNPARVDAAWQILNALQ
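AmpC (5.3 nM in the dispensed reagent) in 20 mM phosphate pH 7.0 with 0.01% (detergent screen) or 0.0001% Triton X-100 was preincubated with compounds for 15 min at room temperature. Nitrocefin was then added from an 800 uM solution, and hydrolysis was followed at 480 nm.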
AMA1 RON2 block: qHTS for Inhibitors of AMA1-RON; Towards Development of Antimalarial Drug Lead: Primary Screen; 360,000 compounds, 0.2% hits; Potency, µM (top dose mostly 58.2 µM), usual class: inhibitors; AlphaScreen AMA1-biotinylated RON2 peptide binding; Plasmodium falciparum AMA1 (3D7) - RON2 peptide interaction; AID 720542, 2013; further: nearly all actives have a fitted effect of over 45% in size
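AMA1 (3D7) with his tag at 25 nM final met compounds first, then biotinylated RON2 peptide at 25 nM; detection used donor plus acceptor beads, 10 µg/mL apiece, read by AlphaScreen after 30 min at room temperature.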
AmpC no deterg: qHTS Inhibitors of AmpC Beta-Lactamase (assay without detergent) | P00811 | AmpC nitrocefin hydrolysis, absorbance 480 nm, 0.0001% Triton | Potency, µM (series often up to 57.1 µM), usual class: inhibitors | 330,000 compounds, 0.52% hits | AID 485341, 2010; further: nearly all actives have a fitted effect of over 20% in size
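AmpC (5.3 nM in the dispensed reagent) in 20 mM phosphate pH 7.0 with 0.01% (detergent screen) or 0.0001% Triton X-100 was preincubated with compounds for 15 min at room temperature. Nitrocefin was then added from an 800 uM solution, and hydrolysis was followed at 480 nm.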
Each line names hits and unclear results; the compound was inactive in the other large screens. Unless noted, the call rests on the fitted dose curve; in most records, active means well fitted curve in the direction sought with a large enough effect; inconclusive means small, poorly fitted or top-dose-only effect, or another doubt; inactive means no such curve, though single readings can be large; an effect the other way counts as inactive or inconclusive.

O=C(Cc1ccc(-c2ccccc2)cc1)NCCS(=O)(=O)N1CCN(c2cccc(Cl)c2)CC1	none (no result: RE007 growth inh, AMA1 RON2 block, AmpC no deterg)
Cc1ccc(-c2ccc(C3C(C#N)=C(N)Oc4n[nH]c(C)c43)o2)cc1 (stereo not given)	none
Cc1ccc(-c2cc(C(=O)Nc3ccccn3)c3ccccc3n2)o1	Sm TGR block 17.8µM
Cc1ccc(NC(=O)CN2C(=O)CSc3ccc(S(=O)(=O)N4CCCC4)cc32)c(C)c1	none (no result: RE007 growth inh, AMA1 RON2 block, AmpC no deterg)
CCOc1ccc(NC(=O)CN2CCN(CC(=O)c3ccc(OCC)cc3)CC2)cc1	Sm TGR block 22µM
Cc1ccc(-c2csc3nc(C)n(-n4c(C)ccc4C)c(=O)c23)o1	Sm TGR block 6.3µM
Cc1ccc(NC(=O)c2ccc3c(c2)NC(=O)c2ccccc2S3)c(Cl)c1	none (no result: RE007 growth inh, AMA1 RON2 block, AmpC no deterg)
Oc1ccc(C(c2nnnn2CCc2ccccc2)N2CCN(c3nc4ccccc4s3)CC2)cc1 (stereo not given)	Sm TGR block 8.9µM
OCC1(CC2CCCCO2)CCN(Cc2ccccc2-c2ccco2)CC1 (stereo not given)	Sm TGR block inconclusive
Cc1nc([N+](=O)[O-])c(Br)n1CC(=O)c1ccc(F)cc1	Sm TGR block 3.2µM
O=C(OCc1nc2ccc(Cl)cc2n1CCO)c1ccccc1	Sm TGR block 18µM
Clc1ccccc1Cc1noc(CN2CCN(Cc3ccccn3)CC2)n1	Sm TGR block 18µM
Cc1nc(NCc2ccco2)c2c(C)c(C)sc2n1	AMA1 RON2 block inconclusive
COc1cc(/C=C/C(=O)OC(C)C(=O)Nc2ccc(Cl)cn2)ccc1OC(F)F (stereo not given)	none (no result: Sm TGR block, AmpC detergent)
O=C(Nc1nnc2n1CCS2)c1cc(C(F)(F)F)cc(C(F)(F)F)c1	none (no result: RE007 growth inh, AMA1 RON2 block, AmpC no deterg)
Cc1cc(NC(=O)CCS(=O)(=O)c2cc(Br)cc3c2N(C(=O)C2CC2)CC3)ccc1Br	none (no result: RE007 growth inh, AMA1 RON2 block, AmpC no deterg)
Cc1cccc(N2C(=O)NC(=O)/C(=C\c3cc(C)n(-c4sc5c(c4C#N)CCCC5)c3C)C2=O)c1C	Sm TGR block inconclusive, AmpC no deterg 32µM
O=C(c1ccc(O)c(Br)c1)c1cc(Br)ccc1O	RE007 growth inh 63µM (no result: Sm TGR block, AmpC detergent, AmpC no deterg)
COc1ccc(NC(=O)Cc2c[nH]c3ccccc23)cc1S(=O)(=O)N1CCOCC1	none
Cc1cccc(C(=O)NCC(c2cccs2)S(=O)(=O)c2cccs2)c1 (stereo not given)	Sm TGR block inconclusive (no result: RE007 growth inh, AMA1 RON2 block, AmpC no deterg)
O=C(Cn1ncc(Cl)c(Cl)c1=O)N1CCOCC1	none
O=C(c1cc(-c2ccncc2)nc2ccccc12)N1CCCC(C(F)(F)F)C1 (stereo not given)	none (no result: Sm TGR block, AmpC detergent, AmpC no deterg)
COc1cc(C(c2nnnn2C(C)(C)C)N2CCN(c3nc4ccccc4s3)CC2)ccc1O (stereo not given)	Sm TGR block 0.35µM, AmpC detergent inconclusive
O=C(CSc1nc2ccccc2c2nc3ccccc3n12)NCc1ccco1	Sm TGR block 8.9µM
O=C(CSc1nc2ccc([N+](=O)[O-])cc2[nH]1)c1ccc2ccccc2c1	none
Cc1ccc(-n2c(=O)c3oc4ccccc4c3n(Cc3cccc(F)c3)c2=O)cc1C	none (no result: RE007 growth inh, AMA1 RON2 block, AmpC no deterg)
O=C(O)c1cccc(N2C(=O)c3ccc(C(=O)c4cccc([N+](=O)[O-])c4)cc3C2=O)c1	Sm TGR block 50µM
COc1ccc(N2C(=O)/C(=C/c3ccc(C)o3)C(=O)NC2=S)c(OC)c1	Sm TGR block 1.3µM
Cc1ccc(-c2nc3c4ccccc4n(Cc4cccc(Cl)c4)c(=O)n3n2)cc1	none (no result: RE007 growth inh, AMA1 RON2 block, AmpC no deterg)
COc1ccc(-c2[nH]c(-c3ccccc3)nc2SCC(=O)Nc2ccc3c(c2)OCCO3)cc1	none (no result: RE007 growth inh, AMA1 RON2 block, AmpC no deterg)
COc1ccc(NC(=O)Cc2c[nH]c3ccccc23)cc1S(=O)(=O)N1CCCCC1	AmpC no deterg 14µM
CCc1ccc(CNC(=O)C2COc3ccccc3C2)cc1 (stereo not given)	none (no result: RE007 growth inh, AMA1 RON2 block, AmpC no deterg)
CCC(=NCc1ccco1)c1c(O)n(C)c(=O)n(C)c1=O	Sm TGR block 25µM

Source: PubChem
